18 molecules from PubChem BioAssay (NCI) can be followed below.

The panel holds about 83,000 compounds, 20% with a hit somewhere; the sample as a whole holds those more often.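 Step 1: grow cells in 96-well plates. Step 2: add test compound at a single concentration. Step 3: incubate 48 h. Step 4: record percent growth.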 Values without a mark were called inactive. Activity calls are given as the source filed them. The calls were made as follows: active = growth percent below 10; inactive = the rest.

Test systems include DU-145 prostate; K-562 leukemia; MALME-3M melanoma; MDA-MB-231 breast; RXF 393 renal; SF-268 CNS; SF-295 CNS; SF-539 CNS; UACC-257 melanoma; M14 melanoma.
What all share (assay): NCI-60 one-dose screen, 48 h (100 = growth as untreated, 0 = no growth, -100 = all killed)
Common to all, as to conditions: 10 µM unless noted

Turning to `O=C(COc1ccc(-c2nc3cc(Cl)c(Cl)cc3[nH]2)cc1)N=Nc1c(O)[nH]c2ccccc12`, the growth with DU-145 prostate is -20.7% (active); in the test with K-562 leukemia, 10.8%; in the test with MALME-3M melanoma, -68.9% (active); with MDA-MB-231 breast, -50.2% (active); in the test on RXF 393 renal, -5.96% (active); in the test with SF-268 CNS, -64.5% (active). The growth in the test with SF-295 CNS was 5.99% (active); in the test on SF-539 CNS, 41.4%; with UACC-257 melanoma it was 54.4%; with M14 melanoma, -22.1% (active).

As for `CN1CCN(c2ccc3nc(-c4ccc(OCCCCN5CCN(CCCCN6C(=O)c7cccc8cccc(c78)C6=O)CC5)cc4)[nH]c3c2)CC1`, the growth is 45% with DU-145 prostate; 56.5% in the test with K-562 leukemia; 28% with MALME-3M melanoma; 62.7% with MDA-MB-231 breast; 16.1% in the test with RXF 393 renal; 65.7% in the test with SF-268 CNS. Besides, the growth in the test with SF-295 CNS is 29.1%; in the test with SF-539 CNS, 39.8%; in the test with UACC-257 melanoma, 59.8%; in the test on M14 melanoma it was 94.9%.

For `COc1ccc(S(=O)(=O)N2CCN(C)CC2)cc1NC(=O)c1[nH]c(C)c2c1CCCCC2=O`, the growth in the test with DU-145 prostate was 87.1%; in the test on K-562 leukemia, 46.9%; with MALME-3M melanoma it was 52%; in the test on MDA-MB-231 breast, 51.1%; with RXF 393 renal, 84.3%; in the test with SF-268 CNS it was 82%. Also, the growth was 54.7% with SF-295 CNS, 52.5% with SF-539 CNS, 57.9% in the test on UACC-257 melanoma and 54.4% in the test on M14 melanoma.

With `COc1cc(C=Nc2oc(-c3ccccc3)c(-c3ccccc3)c2C#N)cc(CN2CCCCC2)c1O`, the growth was 107% in the test on DU-145 prostate; 102% in the test with K-562 leukemia; 110% in the test with MALME-3M melanoma; 106% with MDA-MB-231 breast; 104% in the test on RXF 393 renal; 94.9% in the test with SF-268 CNS. In addition, the growth in the test with SF-295 CNS is 102%; in the test with SF-539 CNS, 101%; with UACC-257 melanoma, 116%; with M14 melanoma it was 109%.

In the case of `O=[N+]([O-])c1ccc(Nc2nc(NCCN3CCOCC3)ncc2[N+](=O)[O-])cc1`, the growth in the test on DU-145 prostate is 92.5%; in the test with K-562 leukemia it was 103%; in the test on MALME-3M melanoma, 91%; with MDA-MB-231 breast, 95.8%; in the test with RXF 393 renal, 63%; in the test with SF-268 CNS it was 93.8%. The growth in the test with SF-295 CNS is 98.6%; in the test on SF-539 CNS, 93.9%; in the test with UACC-257 melanoma, 109%; in the test on M14 melanoma it was 95%.

`Oc1ccccc1-c1nnc(CNc2ccc(Cl)cc2)o1`: the growth is 35.5% in the test with DU-145 prostate; 13.1% in the test with K-562 leukemia; 44% with MALME-3M melanoma; 46.9% in the test with MDA-MB-231 breast; 37% in the test with RXF 393 renal; 27.4% in the test with SF-268 CNS. Moreover, the growth in the test with SF-295 CNS was 40.6%; with SF-539 CNS, 26.7%; in the test on UACC-257 melanoma, 12.4%; in the test with M14 melanoma, 10.8%.

For the molecule `Cn1cc(C(=O)c2nc(-c3c[nH]c4ccccc34)no2)c2ccccc21`, the growth is 102% in the test with DU-145 prostate; 37.9% in the test with K-562 leukemia; 58.4% with MALME-3M melanoma; 69.8% in the test with MDA-MB-231 breast; 90.1% in the test with RXF 393 renal; 92.1% with SF-268 CNS. Also, the growth in the test on SF-295 CNS is 68.5%; with SF-539 CNS, 91.7%; in the test on UACC-257 melanoma it was 83.9%; in the test with M14 melanoma it was 64.5%.

Take `CCOC(=O)n1cc(-c2nonc2-c2cn(C)c3ncccc23)c2cc(F)ccc21`: the growth in the test with DU-145 prostate is 91.1%; in the test on K-562 leukemia, 61.2%; with MALME-3M melanoma, 84.4%; in the test with MDA-MB-231 breast it was 68.2%; in the test on RXF 393 renal it was 78.3%; in the test on SF-268 CNS, 74.2%. Further, the growth in the test on SF-295 CNS is 76%; with SF-539 CNS, 77.9%; with UACC-257 melanoma it was 91.2%; with M14 melanoma, 93.8%.

For `C#CCOc1ccc2ncnc(N3CCN(C(=O)CCl)CC3)c2c1`, the growth in the test with DU-145 prostate is 102% [8.25 µM]; in the test with K-562 leukemia, 18.9% [8.25 µM]; in the test on MALME-3M melanoma, 92.4% [8.25 µM]; in the test on MDA-MB-231 breast, 95.7% [8.25 µM]; in the test with RXF 393 renal it was 87.2% [8.25 µM]; in the test with SF-268 CNS, 68.7% [8.25 µM]. Further, the growth was 109% [8.25 µM] with SF-295 CNS, 91.4% [8.25 µM] in the test with SF-539 CNS, 90.8% [8.25 µM] with UACC-257 melanoma and 61.7% [8.25 µM] in the test with M14 melanoma.

`COc1cccc(-c2nn(C(C)(C)C)cc2-c2ccnc(NCCCNS(=O)(=O)c3ccc(C)cc3)c2)c1`: the growth with DU-145 prostate was 107%; with K-562 leukemia it was 101%; in the test with MALME-3M melanoma it was 101%; in the test with MDA-MB-231 breast, 112%; in the test on RXF 393 renal it was 109%; in the test on SF-268 CNS, 105%. Further, the growth in the test on SF-295 CNS was 103%; with SF-539 CNS, 115%; in the test on UACC-257 melanoma, 111%; in the test on M14 melanoma it was 105%.

Regarding `CC(C)(C)c1cc(/C=N\NC(=O)/C=C/C=C/c2ccc3c(c2)OCO3)c(O)c(C(C)(C)C)c1`, the growth is 56% with DU-145 prostate; 59.9% in the test on K-562 leukemia; 71.3% in the test with MALME-3M melanoma; 79% with MDA-MB-231 breast; 94.6% with RXF 393 renal; 67.4% in the test with SF-268 CNS. Moreover, the growth was 92.9% with SF-295 CNS, 87.5% in the test with SF-539 CNS, 88% with UACC-257 melanoma and 73.3% with M14 melanoma.

On to `CC(=O)O[C@H]1CC[C@]2(C)[C@H]3CC=C4[C@@H]5CC(C)(C)CC[C@]5(C(=O)NCCNCCNCCN)CC[C@@]4(C)[C@]3(C)CC[C@H]2C1(C)C`, for which the growth is 17% in the test with DU-145 prostate; -11.3% (active) in the test on K-562 leukemia; 73.5% in the test on MALME-3M melanoma; -42.9% (active) in the test with MDA-MB-231 breast; 65.4% in the test on RXF 393 renal; 87.1% with SF-268 CNS. Further, the growth in the test with SF-295 CNS was 102%; in the test on SF-539 CNS, 86.2%; in the test on UACC-257 melanoma, 93.1%; in the test on M14 melanoma, 23.8%.

For the molecule `COc1ccc2c(c1)c(-c1nonc1-c1cn(C)c3ccccc13)cn2C`, the growth in the test on DU-145 prostate is 14.7%; in the test on K-562 leukemia, 10.5%; in the test on MALME-3M melanoma, 51.9%; with MDA-MB-231 breast it was 28.4%; in the test on RXF 393 renal it was -9.91% (active); with SF-268 CNS, 63%. In addition, the growth with SF-295 CNS was 32%; with SF-539 CNS, -9.13% (active); with UACC-257 melanoma, 66.5%; with M14 melanoma it was 24.4%.

For `COc1ccc(-n2nc(C)c3c(Nc4ccc(NC(=O)Nc5c(Cl)cccc5Cl)cc4)ncnc32)cc1`, the growth was 51.4% in the test with DU-145 prostate; 79.1% in the test on K-562 leukemia; 31.3% in the test with MALME-3M melanoma; 30.6% with MDA-MB-231 breast; 26.2% in the test with RXF 393 renal; 59.4% with SF-268 CNS. For the same molecule, the growth with SF-295 CNS is 85.2%; with SF-539 CNS it was 30%; in the test with UACC-257 melanoma, 53%; in the test on M14 melanoma, 82.2%.

In the case of `COc1ccc(S(=O)(=O)N2CC3(COC3)C2)cc1NC(=O)c1[nH]c(C)c2c1CCCCC2=O`, the growth in the test on DU-145 prostate is 79.6%; in the test with K-562 leukemia, 45.1%; in the test with MALME-3M melanoma, 61.1%; in the test on MDA-MB-231 breast, 47.1%; with RXF 393 renal, 76%; with SF-268 CNS, 78.1%. Further, the growth in the test with SF-295 CNS was 52.8%; in the test on SF-539 CNS, 45.3%; in the test with UACC-257 melanoma, 51.9%; in the test on M14 melanoma, 58.1%.

As for `COc1ccc(/C=C/C(=O)c2ccc(O)c(CN3CCN(c4cc5c(cc4F)c(=O)c(C(=O)O)cn5C4CC4)CC3)c2)cc1`, the growth is 27.8% in the test on DU-145 prostate; 20.3% in the test on K-562 leukemia; 30.4% with MALME-3M melanoma; 50.6% with MDA-MB-231 breast; 28.3% with RXF 393 renal; 30.3% in the test with SF-268 CNS. Moreover, the growth with SF-295 CNS was 13.1%; in the test on SF-539 CNS it was 18.8%; with UACC-257 melanoma, 42%; with M14 melanoma, 30.9%.

In the case of `COc1ccc(C(=O)c2sc3nc4c(c(-c5cccnc5)c3c2N)CCCC4)cc1OC`, the growth in the test with DU-145 prostate is 91.4%; in the test with K-562 leukemia it was 15.2%; in the test on MALME-3M melanoma, 83.5%; in the test with MDA-MB-231 breast, 38.3%; in the test on RXF 393 renal, 51%; with SF-268 CNS, 64.9%. Moreover, the growth is 93.2% in the test with SF-295 CNS, 73.4% in the test with SF-539 CNS, 98.3% with UACC-257 melanoma and 118% with M14 melanoma.

With `COc1ccc(-c2cc(Nc3ccnc(N4CCOCC4)n3)on2)cc1`, the growth in the test with DU-145 prostate is 19.6%; with K-562 leukemia it was 13.1%; in the test on MALME-3M melanoma it was 87.2%; with MDA-MB-231 breast, 57.9%; in the test on RXF 393 renal, -6.95% (active); in the test with SF-268 CNS it was 62.6%. Moreover, the growth in the test on SF-295 CNS was 39.3%; in the test on SF-539 CNS it was -31.9% (active); in the test on UACC-257 melanoma it was 72.7%; in the test on M14 melanoma, 26.9%.
